# Sampled rows, rich in hits. Any-hit rate of the full collection: about 3.7%.
# Autofluor counter – counter-screen for toxin protease inhibitors: compound fluorescence; compound autofluorescence counterscreen, microsphere flow cytometry; stronger effect = higher value; fluorescence intensity (no concentration beside the values); 360,000 tested, 3.1% active; AID 624483; in the data active = fluorescence intensity above about 16000; inconclusive = no clear call, values can overlap the other calls
# MazEF act – MazEF (E. coli) toxin RNase activation. P0AE70. FAM/BHQ RNA-DNA oligo cleavage fluorescence, 5 h. activation, % at 20 µM. 350,000 tested, 0.32% active. AID 504720; in the data active = activation above about 50%
# Target sequence (P0AE70 whole entry, looked up): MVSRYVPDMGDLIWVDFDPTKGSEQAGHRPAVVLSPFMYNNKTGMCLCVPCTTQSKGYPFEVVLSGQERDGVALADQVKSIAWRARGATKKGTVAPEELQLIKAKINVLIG
# Anthrax LF inh2 – inhibitors of Bacillus anthracis lethal factor protease; P15917; multiplex microsphere protease cleavage assay, LF; inhibition, % at 10 µM; 360,000 tested, 0.12% active; AID 588501; also: plate controls were buffer without enzyme for full effect and enzyme alone for no effect
# BoNT F protease – BoNT F light chain protease inhibition. Multiplex microsphere protease cleavage assay, flow cytometry. inhibition, % at 10 µM. 360,000 tested, 0.22% active; in the data active = inhibition above about 35%, passing the limit was not always enough; inconclusive = no clear call, values can overlap the other calls; also: plate controls were buffer without enzyme for full effect and enzyme alone for no effect
# BoNT-A LC inh2 – blocks Botulinum neurotoxin A light chain protease. 360,000 tested, 0.17% active. multiplex microsphere protease substrate cleavage, flow cytometry. inhibition, % at 10 µM; also: plate controls were buffer without enzyme for full effect and enzyme alone for no effect
# Numbers without * were called inactive; i = inactive; ? = inconclusive; . = no result given. Rule as the data show it, unless noted: active = inhibition above about 30%; inconclusive = no clear call, values can overlap the other calls; inactive = below that.
SMILES,Autofluor counter,MazEF act,Anthrax LF inh2,BoNT F protease,BoNT-A LC inh2
CC[C@]12c3[nH]c4ccccc4c3CCN1C(=O)C(CC(=O)NCCCn1ccnc1)C[C@@H]2C(=O)N1CCN(C(=O)c2ccco2)CC1 (stereo not given in full),3953,3.4,5.0,-5.6,-0.1
CCOC(=O)C1CCN(C(=O)c2cn(CCOC)c(=O)c3c2c2ccccc2n3C)CC1,23452*,-3.5,-6.3,-0.9,0.2
CCC(C)Nc1c([N+](=O)[O-])cc(C)cc1[N+](=O)[O-] (stereo not given),24719*,-5.1,-2.7,-6.9,?
COCCCN(C(C)=O)c1nc(-c2ccc(OC)cc2)cs1,21678*,-4.9,-0.6,3.4,2.8
COc1ccc(CSCC(=O)N/N=C/c2ccc(OCC(=O)NCc3ccco3)cc2)cc1,2939,0.0,-1.8,-8.3,-0.3
Cc1nnc(SCC(=O)N2CCN(Cc3ccccc3)CC2)s1,10928,-5.2,1.8,-1.5,-0.7
Cc1ccc(S(=O)(=O)CCC(=O)OCc2nc(N)nc(Nc3ccccc3C)n2)cc1,5567,-2.1,3.7,-6.8,0.0
CC1CCN(c2nc3ccccc3nc2C(C#N)C(=O)OC2CCCCC2)CC1 (stereo not given),10980,-14.9,6.7,15.6,9.6
Oc1c(C=C2N=c3ccccc3=N2)sc(=S)n1-c1ccccc1,2577,-2.4,25.8,16.7,44.1*
C=CCNC(=O)c1ccc(OC)cc1,4071,-2.5,-0.4,?,-2.8
CC(C)CCN1C(=O)c2ccc(C(=O)Nc3ccccc3C(=O)O)cc2C1=O,3761,-0.1,-10.0,4.2,0.3
CC(=O)c1cccc(NC(=O)CN(c2ccccc2F)S(C)(=O)=O)c1,22974*,3.5,0.2,2.2,0.6
O=C(c1cc(-c2ccccc2)nc2ccccc12)N1CCc2ccccc2C1,9844,-4.9,-4.2,-3.5,-0.3
N#C/C(=C/c1ccc(Sc2nc3ccccc3[nH]2)o1)c1ccccc1F,16534*,16.1,-2.2,-4.2,?
O=C(NCCC1=CCCCC1)c1cc(COc2c(F)cccc2F)on1,5517,6.1,1.3,-5.2,-2.1
N#Cc1ccccc1Cn1cc(C(=O)C2CC2)c2ccccc21,3213,-10.3,0.4,-15.5,0.8
Cn1ccc2c(-c3cccc(C=O)c3)cc3c(c21)C1CCC3C1 (stereo not given),4170,.,-7.0,0.8,1.2
CCCCCc1ccc(CC(=O)O)cc1,25330*,1.1,-6.0,-4.6,?
Cc1ccccc1Nc1nc(N)nc(COC(=O)CCS(=O)(=O)c2ccccc2)n1,24248*,6.0,-2.5,-5.2,-0.8
CC1(C)NC(=O)N(CCCCOc2ccc(Br)cc2Cl)C1=O,?,-2.7,2.0,-16.1,-3.8
CC(C)OC(=O)c1cccnc1N1CCN(c2ccc(F)cc2)CC1,23861*,-19.1,-2.6,-1.8,-2.1
O=C(CSc1ccccc1C(=O)O)Nc1cccc(C(=O)O)c1,21124*,4.5,0.4,3.2,?
Cc1ccccc1C(=O)NNC(=O)C(=O)Nc1cccc(Cl)c1C,20831*,-5.0,-1.7,-3.0,-0.8
CN(c1ccccc1)S(=O)(=O)c1cccc(Cl)c1Cl,4955,5.0,0.0,-3.2,0.0
COc1ccccc1NS(=O)(=O)c1cccc(C(=O)NCC(c2ccco2)N(C)C)c1 (stereo not given),?,1.6,-0.7,6.9,-1.2
SMILES,Autofluor counter,MazEF act,Anthrax LF inh2,BoNT F protease,BoNT-A LC inh2
COc1ccc(NC(=O)CN(C)C(C)C(=O)N2CCCCC2)cc1 (stereo not given),21556*,3.0,-2.6,4.9,1.4
CN(Cc1ccccc1)C(=O)c1csc([C@@H]2O[C@H](CO)[C@H](O)[C@H](O)[C@H]2O)n1,3571,.,3.1,5.3,-0.1
CC1(C(=O)O)CCC(C(=O)Nc2ccc3ccccc3c2)C1(C)C (stereo not given),22940*,-0.8,1.8,-0.5,0.8
CN(C)S(=O)(=O)N(CC(=O)Nc1ccc(F)c(F)c1)c1ccccc1,19146*,-4.3,-0.8,0.3,0.7
O=C(/C=C/c1cccc(Cl)c1)NCCc1ccccc1,2655,1.2,-1.5,-9.7,-0.5
Cc1ccc(S(=O)(=O)N2CCN(C(=S)NCC3CCCO3)CC2)cc1 (stereo not given),3966,3.1,5.0,24.5,3.0
COC(=O)c1ccc(/C=C/C(=O)c2ccc(OC)cc2)cc1,22281*,-2.6,-0.2,0.9,0.4
O=C(CCCc1nc(-c2ccccc2Cl)no1)NC1CCCC1,5847,-7.1,-0.4,-0.1,1.2
O=C(C1CCCN(S(=O)(=O)c2cc(Cl)ccc2Cl)C1)N1CCOCC1 (stereo not given),5924,-2.5,-0.4,-3.2,1.1
COc1cccc(-c2ccnc3[nH]n(-c4ccccc4)c(=O)c23)c1,3726,4.0,0.6,-24.5,-3.4
COC(=O)c1nn(-c2ccccc2)c(=O)cc1Oc1ccc(Cl)cc1,4324,1.1,2.0,-2.5,0.5
CCc1cccc(NC(=O)C2CC2c2ccccc2)c1 (stereo not given),4084,7.3,9.7,36.0*,-0.3
CC(=NCc1ccc(F)cc1)c1c(O)n(C)c(=O)n(C)c1=O,19909*,-6.5,0.5,0.3,?
COc1cccc(C(=O)N(Cc2ccccc2)Cc2cc3cc4c(cc3[nH]c2=O)OCCO4)c1,20933*,-11.8,-5.6,-2.5,-1.9
N#Cc1ccc(OCC(=O)OCC(=O)NC2CC2)cc1,.,-3.9,.,.,.
O=C(CCC(=O)Nc1cccnc1)Nc1cccnc1,5985,6.1,6.5,0.7,-0.4
CC(=O)Nc1cccc(C(=O)/C=C/c2ccc(N(C)C)cc2)c1,6083,145.3*,6.7,3.0,12.0
CCN(CC)c1ccc(/C=C/C(=O)c2ccc(Br)cc2)cc1,30707*,i,42.3*,81.2*,61.7*
COc1ccc(-c2ccccc2C2=CC(=O)CC(C)(C)C2=O)cc1,3662,6.8,21.9,8.2,18.2
CC(C)(C)C(=O)Nc1ccc(C(=O)CN2C(=O)NC3(CCOc4ccccc43)C2=O)cc1 (stereo not given),8509,16.2,-6.5,-8.2,3.1
COC(=O)C(C)N(C(=O)c1ccc(Cl)cc1)c1c(C)cccc1C (stereo not given),21162*,-1.4,-1.6,-5.5,-1.5
Cc1ccc(NC(=O)CSc2nnc(NC(=O)CN3CCOCC3)s2)cc1,16377*,-2.6,-2.5,4.8,0.5
COc1cc(/C=N/NC(=O)COc2ccccc2C)ccc1OC(=O)c1cccs1,22564*,-13.9,-1.9,0.3,?
COc1cc(/C=C2/C(=N)N3C=CSC3=NC2=O)ccc1OCCCOc1ccccc1C,4133,-11.5,5.3,37.0*,5.4
C/C(CC(=O)Nc1cccc2c1CCCC2)=N\NC(=O)c1ccccc1N,24027*,-4.8,-2.7,-4.2,?
COC(=O)c1cccnc1N1CCN(c2ccccc2F)CC1,23700*,9.9,-3.7,-0.5,?
Cc1cc(C)n2nc(SCC(=O)Nc3ccc(F)c(F)c3F)nc2n1,8044,7.2,0.1,0.7,-1.8
CS(=O)(=O)N1N=C(c2ccc(Br)cc2)CC1c1ccc2c(c1)OCO2 (stereo not given),25156*,46.5,1.3,3.1,3.6
